Only some compounds are listed: those with a hit (about 8% of all), similar ones and a draw of the others.
SW480 rerep – A quantitative high throughput screen for small molecules that induce DNA re-replication in SW480 colon adenocarcinoma cells; SW480 DNA re-replication, Hoechst DNA content imaging, 48 h; Potency, µM (highest dose often 46.1 µM), usual class: activators; actives 1.8% (n = 340,000); note: nearly all actives have a fitted effect of over 55% in size
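Quantitative HTS format with DMSO vehicle controls; 48 hr drug incubation at 37 C, then 40 min Hoechst staining and scanning imager measurement at 405 nm excitation.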
KB-V1 MDR tox – qHTS assay for MDR1-selective chemotherapeutics: Primary screen using the drug-selected MDR subline cells KB-V1; actives 3.4% (n = 400,000); Potency, µM (doses to about 46.1 µM), usual class: cytotoxic; KB-V1 MDR cells viability, CellTiter-Glo, 72 h; AID 1347076, 2019; note: nearly all actives have a fitted effect of over 60% in size
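Cells of the MDR subline KB-V1 are plated, dosed with compound at multiple concentrations, and incubated 72 h at 37 degrees C; CellTiter-Glo is then added and luminescence read after 10 min.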
MCF10A rereplic – A quantitative high throughput screen for small molecules that induce DNA re-replication in MCF 10a normal breast cells; actives 2.9% (n = 350,000); MCF 10A DNA re-replication, Hoechst nuclear intensity, 48 h; Potency, µM (series often up to 46.1 µM), hits mostly activators; note: nearly all actives have a fitted effect of over 50% in size
HT1080NT lethal – qHTS for induction of synthetic lethality in tumor cells producing 2HG: qHTS for the HT-1080-NT fibrosarcoma cell line; HT-1080-NT fibrosarcoma viability, CellTiter-Glo ATP luminescence, 48 h; actives 1.6% (n = 360,000); Potency, µM (series often up to 46.1 µM), actives largely listed as cytotoxic; AID 686970, 2013;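 note: NT is the 2HG producing partner of a matched IDH1 knockdown line; nearly all actives have a fitted effect of over 55% in size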
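HT-1080-NT; 750 cells/well; 5% FBS RPMI; 48 h compound, 37 degrees C; CellTiter-Glo luminescence; curve fitting and curve-class assignment.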
HT1080 IDH1KD tx – qHTS for induction of synthetic lethality in tumor cells producing 2HG: qHTS for the HT-1080-IDH1KD cell line | HT-1080 IDH1 knockdown viability, ATP luminescence, 48 h | Potency, µM (titrated, usually from 46.1 µM), usual class: cytotoxic | actives 2% (n = 360,000) | AID 686971, 2013
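IDH1KD HT-1080 cells, 750/well, RPMI + 5% FBS; compound pinned after 2 h settling; 48 h, 37 °C; CellTiter-Glo luminescence; % activity normalised to DMSO and no-cell wells; curves fitted, classed by r2 and efficacy.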
KB-3-1 tox – qHTS assay for MDR1-selective chemotherapeutics: Primary screen using the parental adenocarcinoma cell KB-3-1; AID 1347075, 2019; actives 1.4% (n = 400,000); Potency, µM (series often up to 46.1 µM), most hits filed as cytotoxic; KB-3-1 viability, CellTiter-Glo ATP luminescence, 72 h; note: nearly all actives have a fitted effect of over 60% in size
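Cells are dispensed, compounds pinned in, plates held at 37 °C for 72 h, then CellTiter-Glo is added and luminescence read after 10 minutes. Cell line: parental KB-3-1 in phenol-red-free DMEM, 10% FBS.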
Of the large screens only hits and unclear results are named; the others gave an inactive call. Calls come from the whole dose curve; as a rule, active = well fitted curve in the direction sought with a large enough effect; inconclusive = small, poorly fitted or top-dose-only effect, or another doubt; inactive = no such curve, though single readings can be large; an effect the other way counts as inactive or inconclusive.

Cc1ccc(S(=O)(=O)N2CCCC2)cc1S(=O)(=O)N1CCCC1	KB-V1 MDR tox inconclusive
COc1ccc(CNC(=O)c2sc(=O)n(Cc3ccccc3C)c2C)cc1	KB-V1 MDR tox inconclusive (no result: SW480 rerep, MCF10A rereplic)
COCCNC(=O)C(c1cccs1)N(Cc1cccs1)C(=O)Cn1nnc2ccccc21 (stereo not given)	MCF10A rereplic inconclusive
Cc1ccc(COc2cccc(/C=N/NC(=O)c3nnn(-c4nonc4N)c3C)c2)cc1	MCF10A rereplic 2.59µM
CCSC1(SCC)N=C(N)C2(C#N)C(c3ccccc3)NC3=C(CCC3)C12C#N (stereo not given)	none
Cc1ccc(NC(=O)c2cccc(N3C(=O)C4C5CCC(C5)C4C3=O)c2)c(C)c1 (stereo not given)	KB-V1 MDR tox 4.11µM
COc1cc2c(cc1OC)C(c1cccc(Br)c1)CC(=O)N2 (stereo not given)	MCF10A rereplic inconclusive
COc1ccc(OC)c(NC(=O)Cn2c(=O)cc(-c3ccccc3)c3c(C)nn(C)c32)c1	none (no result: SW480 rerep, MCF10A rereplic, HT1080NT lethal, HT1080 IDH1KD tx)
O=S(=O)(NCC(c1ccco1)N1CCc2ccccc2C1)c1ccc(Br)cc1 (stereo not given)	MCF10A rereplic 4.1µM, HT1080NT lethal inconclusive, HT1080 IDH1KD tx inconclusive
COc1ccc(C(C[N+](=O)[O-])c2c(-c3ccccc3)cc3ccccn23)cc1OC (stereo not given)	SW480 rerep inconclusive, MCF10A rereplic 21µM
CCOC(=O)c1c(C=O)c(C)n(Cc2ccccc2Cl)c1C	SW480 rerep inconclusive, KB-V1 MDR tox 23.1µM, MCF10A rereplic inconclusive
CC(C)n1ncc2c(C(=O)NCCc3ccc(F)cc3)cc(C3CC3)nc21	KB-V1 MDR tox inconclusive, MCF10A rereplic inconclusive
CCc1ccccc1NC(=O)c1c(NC(=O)c2ccccc2)sc2c1CCCC2	KB-3-1 tox inconclusive (no result: SW480 rerep, MCF10A rereplic, HT1080NT lethal, HT1080 IDH1KD tx)
Cc1cccc(NC2=C/C(=N/S(=O)(=O)c3cccs3)c3ccccc3C2=O)c1	SW480 rerep inconclusive, KB-V1 MDR tox inconclusive, MCF10A rereplic 2.9µM, HT1080NT lethal 4.6µM, HT1080 IDH1KD tx 3.3µM, KB-3-1 tox inconclusive
O=c1nc(N/N=C/c2ccccn2)cn[nH]1	SW480 rerep inconclusive, HT1080NT lethal inconclusive, HT1080 IDH1KD tx inconclusive, KB-3-1 tox inconclusive
Cc1ccccc1NC(=O)CSc1nnc(CNC(=O)c2ccco2)n1C	none
O=C(C=Cc1cccs1)c1cccs1	MCF10A rereplic inconclusive
COc1cc(/C=N/NC(N)=S)cc(Br)c1OCc1ccccc1F	KB-V1 MDR tox 18.4µM, MCF10A rereplic inconclusive
CCOC(=O)c1ccc(NC2=CC(=O)C(=O)c3ccccc32)cc1	SW480 rerep inconclusive, KB-V1 MDR tox inconclusive, MCF10A rereplic 13µM, KB-3-1 tox inconclusive
CCSc1nnc(NC(=O)NC(C)(C(F)(F)F)C(F)(F)F)s1	SW480 rerep inconclusive, MCF10A rereplic inconclusive, HT1080NT lethal inconclusive, HT1080 IDH1KD tx inconclusive
COc1ccc(CNCc2ccc(C(=O)O)s2)cc1	none (no result: SW480 rerep, MCF10A rereplic, HT1080NT lethal, HT1080 IDH1KD tx)
COc1c(C(=O)Nc2ccc(Cc3ccncc3)cc2)ccc2ccccc12	SW480 rerep inconclusive, KB-V1 MDR tox 2.91µM, MCF10A rereplic 23.1µM, KB-3-1 tox 13µM
CCC1=Nc2cc(C(=O)NCc3cccnc3)ccc2Sc2ccc(C)cc21	SW480 rerep 3.66µM, KB-V1 MDR tox inconclusive, MCF10A rereplic 2.31µM, HT1080NT lethal 2.31µM, HT1080 IDH1KD tx 2.59µM, KB-3-1 tox inconclusive
COc1ccc(N2C(=O)c3ccccc3NC2c2ccc(OC)c(COc3ccccc3F)c2)cc1 (stereo not given)	none (no result: SW480 rerep, MCF10A rereplic, HT1080NT lethal, HT1080 IDH1KD tx)
Cc1cn2c(=O)c(S(=O)(=O)Nc3ccc(OC(F)(F)F)cc3)c(C)nc2s1	none (no result: SW480 rerep, MCF10A rereplic, HT1080NT lethal, HT1080 IDH1KD tx)
C[C@@H]1CN([C@@H](C)CO)C(=O)CCCn2nncc2CO[C@H]1CN(C)S(=O)(=O)c1cn(C)cn1	KB-3-1 tox inconclusive (no result: SW480 rerep, MCF10A rereplic)
Cc1ccc(C(O)c2ncc(-c3cccc(C(F)(F)F)c3)[nH]2)cc1 (stereo not given)	none (no result: SW480 rerep, MCF10A rereplic)
N#Cc1c(OCC(=O)c2ccccc2)nc2c(c1-c1ccco1)CCc1ccccc1-2	KB-V1 MDR tox 8.2µM, MCF10A rereplic inconclusive
COc1ccc(N2CCN(S(=O)(=O)c3ccc4c(c3)CCCN4C(C)=O)CC2)cc1	none (no result: SW480 rerep, MCF10A rereplic, HT1080NT lethal, HT1080 IDH1KD tx)
COc1ccc(N(CC(=O)NC2CCCC2)C(=O)Cn2nnc(-c3ccc(C)o3)n2)cc1	KB-V1 MDR tox inconclusive
CC(C)(C)c1ccc(OCCOc2ccc(C(C)(C)C)cc2NC=O)c(NC=O)c1	SW480 rerep inconclusive, KB-V1 MDR tox inconclusive, MCF10A rereplic inconclusive, HT1080NT lethal inconclusive, HT1080 IDH1KD tx 15µM
CCOC(=O)C(=CNc1ccc(-c2ccco2)c(Cl)c1)C(=O)OCC	MCF10A rereplic 21µM
CC1(c2nnc(-c3ccncc3)o2)CC(c2ccc(Cl)cc2)=NO1 (stereo not given)	MCF10A rereplic 9.2µM
O=C(O)CSCC(=O)N1N=C2/C(=C/c3ccccc3)CCCC2C1c1ccccc1 (stereo not given)	none
CCOc1c(Br)ccc2c1sc1nc[nH]c(=O)c12	KB-V1 MDR tox 20.6µM, MCF10A rereplic inconclusive, KB-3-1 tox inconclusive
CCCc1nc(SCC(=O)N2CCOCC2)c2c(C)c(C)sc2n1	KB-V1 MDR tox 9.2µM, MCF10A rereplic inconclusive
COc1ccc(CCN2C(=O)C=CC2=O)cc1OC	SW480 rerep 7.31µM, KB-V1 MDR tox inconclusive, MCF10A rereplic 4.61µM, HT1080NT lethal inconclusive, HT1080 IDH1KD tx 6.51µM
CC(NC(=O)c1c2c(nc3ccccc13)C(=O)N(C1CCCCC1)C2)c1ccccc1 (stereo not given)	none (no result: SW480 rerep, MCF10A rereplic, HT1080NT lethal, HT1080 IDH1KD tx)
O=S(=O)(Nc1ccc(-c2nc3cccnc3s2)cc1)c1cc(F)ccc1F	MCF10A rereplic 20.6µM
COc1cccc(/C=c2\s/c(=C\C(=O)C(C)(C)C)[nH]c2=O)c1	SW480 rerep inconclusive, KB-V1 MDR tox 14.6µM, MCF10A rereplic inconclusive, KB-3-1 tox inconclusive
CC(=O)Nc1ccc(-c2ccnc3c2CC(C)(C(=O)NCCc2ccccc2)O3)cc1 (stereo not given)	KB-3-1 tox 26µM (no result: SW480 rerep, MCF10A rereplic)
Cc1cc(C(=O)CN2C(=O)C(=O)N(Cc3ccco3)C2=O)c(C)n1CCc1ccccc1	SW480 rerep inconclusive, KB-V1 MDR tox 16µM, MCF10A rereplic 4.6µM, HT1080NT lethal inconclusive, HT1080 IDH1KD tx inconclusive, KB-3-1 tox inconclusive
